Compounds without any hit were thinned out: in the full panel of roughly 83,000, 20% have a hit.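 A percent growth of 40 corresponds to 60% growth inhibition; 0 means no net growth; -100 means all cells died. Active threshold: below 10.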 Unmarked numbers belong to inactive results. Active and inactive are the calls of the source.
test system: 786-0 renal; assay: NCI-60 one-dose screen, 48 h (100 = growth as untreated, 0 = no growth, -100 = all killed); conditions: 10 µM unless noted

| Structure (SMILES) | growth |
| --- | --- |
| CN(C)c1nc(NCCNS(=O)(=O)c2ccc(C3=Nc4c(N)nc(N)nc4NC(c4ccc(C(F)(F)F)cc4)C3)cc2)nc(Nc2ccc(F)cc2)n1 (stereo not drawn) | -35.4% (active) |
| COc1ccc(-c2nc3cc(C)ccc3n2CC(=O)N=Nc2c(O)[nH]c3ccccc23)cc1 | 60.8% |
| NS(=O)(=O)c1ccc(CCNC(=O)CSc2ccc(-c3ccc(Br)cc3)nn2)cc1 | 75.3% |
| O=C(COc1ccc2c(c1)CCCC(=O)N2)NCc1ccccc1 | 101% |
| CC1=C(C#N)C2=NNCC(c3ccccc3)=NN2C(c2ccccc2)=C1 | 98.2% |
| CC1CCCCN1CCCNC(=O)N/C(N)=N/c1nc2ccccc2s1 (stereo not drawn) | 29.5% |
| Cc1nc(Nc2ccccn2)sc1C(=O)CC(SCC(=O)Nc1ccc(Cl)cc1)c1ccccc1F (stereo not drawn) | 10.9% |
| CCCSc1nc(Nc2ccc(S(N)(=O)=O)cc2)c(C#N)c(-c2cc(OC)c(OC)c(OC)c2)n1 | 41.5% |
| Clc1cccc(N/N=C/c2c[nH]c3ccc(Br)cc23)n1 | 13% |
| Cc1ccc(S(=O)(=O)c2nc(S(=O)(=O)c3ccc(C)cc3)c(N3CCN(C)CC3)s2)cc1 | 47.5% |
| COc1c(F)ccc(C(=O)Nc2ccc3nc(NC(=O)C4CCCN(S(=O)(=O)c5ccc(C(F)(F)F)cc5)C4)sc3c2)c1F (stereo not drawn) | 62.9% |
| COc1ccc(-c2ccnc(SCc3cc4ccccc4[nH]c3=O)n2)cc1 | 71% |
| Cc1ccc(C2=NN(c3nc(-c4cc5ccccc5oc4=O)cs3)C(c3ccc(C)cc3)C2)cc1 (stereo not drawn) | 110% |
| COc1c(F)ccc(C(=O)Nc2ccc3nc(NC(=O)C4CCCN(S(=O)(=O)c5cccc(C(F)(F)F)c5)C4)sc3c2)c1F (stereo not drawn) | 60.9% |
| Cc1ccc(S(=O)(=O)c2nc(S(=O)(=O)c3ccc(C)cc3)c(Cl)s2)cc1 | -49.6% (active) |
| COc1ccc2c(c1)c(-c1cc3nc(-c4cn(C)c5ncc(Br)cc45)cc(N)n3n1)cn2C | -94.8% (active) |
| COc1cccc(-c2nc(Nc3ccc(S(N)(=O)=O)cc3)c3ccccc3n2)c1 | 5.42% (active) |

| Structure (SMILES) | growth |
| --- | --- |
| CCS(=O)(=O)N1CCCC(C(=O)Nc2nc3ccc(NC(=O)c4ccc(F)c(OC)c4F)cc3s2)C1 (stereo not drawn) | 58.1% |
| C=C1CCC2C3(C)COC(c4ccccc4)OC3CCC2(C)C1CC(Sc1ccccc1)C1=CCOC1=O (stereo not drawn) | 52.3% |
| Cc1cccc(-c2nc(Nc3cccc(S(N)(=O)=O)c3)c3ccccc3n2)c1 | 5.75% (active) |
| Brc1ccc(-c2n(Cc3ccc4ccccc4c3)c(-c3ccccc3)c(-c3ccccc3)[n+]2Cc2ccc3ccccc3c2)cc1 | -79.3% (active) |
| Cc1cc2nc3c([nH]c2cc1C)c1ccc(=O)cc1n3CCN(C)C | 49.1% |
| N=C1N=C(SCc2nc3ccccc3[nH]2)NC(=O)/C1=C/c1ccc(Cl)cc1 | 118% |
| COc1c(F)ccc(C(=O)Nc2ccc3nc(NC(=O)C4CCCN(S(=O)(=O)c5ccc(Br)c(F)c5)C4)sc3c2)c1F (stereo not drawn) | 52.7% |
| C=C1CC[C@@H]2[C@]3(C)COC(c4cn[nH]c4-c4ccc(Br)cc4)O[C@@H]3CC[C@@]2(C)[C@@H]1C/C=C1/C(=O)OCC1O (stereo partly drawn) | -95.5% (active) |
| Cc1ccc2c(c1)nc(-c1ccccc1)n2CC(=O)N=Nc1c(O)[nH]c2ccc(Br)cc12 | -88.1% (active) |
| Cn1nc(C(F)(F)F)cc1-c1cc(Cl)c(COc2ccc(Cl)cc2)c(-c2ccc(Cl)c(C(F)(F)F)c2)c1O | -63.5% (active) |
| Cc1occc1C(=O)NN1C(=O)/C(=C/C=C/c2ccc([N+](=O)[O-])o2)SC1=S | -69.7% (active) |
| O=c1cc(-c2ccccc2)oc2cc(OCCCC[P+](c3ccccc3)(c3ccccc3)c3ccccc3)cc(O)c12 | -69.5% (active) |
| COc1c(F)ccc(C(=O)Nc2ccc3nc(NC(=O)C4CCCN(S(=O)(=O)c5cccc(Br)c5)C4)sc3c2)c1F (stereo not drawn) | 70% |
| C=C1CC[C@@H]2[C@]3(C)COC(c4cn[nH]c4-c4ccc(F)cc4)O[C@@H]3CC[C@@]2(C)[C@@H]1C/C=C1/C(=O)OCC1O (stereo partly drawn) | -89.2% (active) |
| CCCCCCCS(=O)(=O)N1CCCC(C(=O)Nc2nc3ccc(NC(=O)c4ccc(F)c(OC)c4F)cc3s2)C1 (stereo not drawn) | 50% |
| C=C1CCC2C3(C)COC(c4ccccc4)OC3CCC2(C)C1CC(NCc1ccccc1)C1=CCOC1=O (stereo not drawn) | 79.3% |

Source: PubChem BioAssay (NCI)
